Source: PubChem BioAssay AID1347073 (National Center for Advancing Translational Sciences (NCATS), 2019)
About 200 (0.44%) of roughly 45,000 compounds were called active. About 7% were inconclusive and are not listed. The entries come from a sample that favours actives as a whole. Values without a mark were called inactive. Calls follow the shape of the dose curve; as a rule, active = well fitted activation curve with a large enough effect; inconclusive = small, poorly fitted or top-dose-only effect; inactive = no such curve, though single readings can be large or run the other way.

Experiment: qHTS of TDP-43 Inhibitors: NCGC Sytravon Library Screen; also: nearly all actives have a fitted effect of over 55% in size; as to growth rescue (activation): 0% is about no effect
Settings: yeast TDP-43 toxicity rescue, BacTiter-Glo growth, 24 h; series mostly up to 46.1 µM; growth rescue (activation): at the top concentration
Description: The goal of this project is to identify new chemical probes capable of reversing the toxicity associated with TDP-43 which is associated with frontotemporal lobar degeneration and amyotrophic lateral sclerosis. These compounds will provide a complementary approach to deciphering the tangled mechanisms of toxicity and protection that we have uncovered through genome-wide genetic screens and are beginning to uncover in a large-scale proteomics analysis with mass spectroscopy. To this end, a miniaturized assay was developed to be screened against the Molecular Libraries Small Molecule Repository (MLSMR) to discover TDP-43 inhibitors. Please note that in the set-up this yeast-based assay compounds that inhibit as TDP-43, have a read-out as activators. NIH Chemical Genomics Center [NCGC] NIH Molecular Libraries Probe Centers Network [MLPCN] Assay Submitter (PI): Susan Lindquist, Whitehead Institute/MIT MLPCN Grant: R21 NS060957
Dispense 2.5 microL yeast galactose medium per 1536-well plate, pin compound, dispense 2.5 microL TDP-43 expressing yeast in galactose medium at OD600=0.02 (pregrown in raffinose medium to mid-log phase) per well, incubate for 24 hr at 30 deg C, and cell growth will be measured using 5 microL of Bactiter/Glo reagent to entire plate and read using Luminescence Protocol in ViewLux.
Potency is read from the fitted curve at half-maximal effect.

Row | Structure (SMILES) | growth rescue (activation) [%] | Potency
1 | C=CCN1C(=O)C(O)(CC(=O)c2ccccn2)c2ccccc21 (configuration not stated) | 2.18 | 
2 | CCOC(=O)C1CCN(c2ccc(C(=O)O)cc2[N+](=O)[O-])CC1 | 18.7 | 
3 | COc1ccccc1N(CC(=O)Nc1ccc(C)cc1Cl)S(=O)(=O)c1cccs1 | 3.97 | 
4 | O=C(CCn1c(=O)c2sccc2n(Cc2ccc(F)cc2)c1=O)NCc1ccc2c(c1)OCO2 | 11 | 
5 | CC(C)c1ccc(N(C(=O)c2ccco2)C(C(=O)NC2CCCC2)c2cccnc2)cc1 (configuration not stated) | 13.8 | 
6 | COc1ccc(NC(=O)C2Cc3c(-c4ccc(Cl)cc4)ccnc3O2)cc1 (configuration not stated) |  | 20 µM (active)
7 | O=S(=O)(Nc1ncnc2sccc12)c1cccc(F)c1 | 19.2 | 
8 | CC(C(=O)Nc1ccc(F)c(F)c1F)N1CCCCCC1 (configuration not stated) | 14.6 | 
9 | COc1ccc(C(=O)OCc2cc(=O)n3ccsc3n2)cc1F | 21.7 | 
10 | O=C(C1CCN(Cc2ccc(Cl)cc2)CC1)N1CCN(Cc2ccc3c(c2)OCO3)CC1 | 14.4 | 
11 | CC1(C(=O)NS(=O)(=O)Cc2cccc(Cl)c2)CCN1C(=O)Cc1ccc(Cl)cc1Cl (configuration not stated) | 6.35 | 
12 | Cc1nc2c(OCc3ccc(Cl)cc3Cl)cccn2c1N(C)CC1CC1 | -1.5 | 
13 | CCC1CCCCN1C(=O)CSc1nc2c(c(=O)n(C)c(=O)n2C)n1C (configuration not stated) | -3.65 | 
14 | CC(C)(C)c1ccccc1NC(=O)CN1C(=O)NC2(CCCC2)C1=O | -20.9 | 
15 | CCNc1nc(NCC)nc(N/N=C/c2ccc(O)c(OC)c2)n1 | 8.29 | 
16 | COc1ccc2cc(S(=O)(=O)Nc3ccccn3)ccc2c1 | 16 | 
17 | CC(C)c1nc2sc3c(c2c(=O)n1N)CC(C)(C)OC3 | 20.6 | 
18 | CCOc1ccc(NC(=O)CCC(=O)NNC(=O)NC2CCCCC2)cc1 | -6.88 | 
19 | O=C(COC(=O)c1ccc([N+](=O)[O-])o1)NC12CC3CC(CC(C3)C1)C2 | 9.8 | 
20 | O=C(O)CC/C(=C\c1cc2c(cc1Br)OCO2)c1nc2ccccc2s1 | 14.9 | 
21 | CCn1c(CSc2nc(C)cc(C)n2)nnc1SCC(N)=O | 2.73 | 
22 | Cc1ccc(N2CCN(C(=O)c3cccs3)CC2)c(C)c1 | 12.1 | 
23 | C/C(=C/C(=O)N1CCN(C)CC1)C(=O)O | -4.69 | 

Row | Structure (SMILES) | growth rescue (activation) [%] | Potency
24 | COC(=O)c1c(NC(=O)CN2C(=O)NC(CCc3ccccc3)C2=O)sc2c1CCCCC2 (configuration not stated) | -21.8 | 
25 | CC1(C(=O)NCc2ccc3c(c2)OCO3)CCN1C(=O)Cc1cccc2ccccc12 (configuration not stated) | 22.8 | 
26 | COCCCNC(=O)c1ccc(-c2c(C)noc2C)c2ccoc12 | 14.9 | 
27 | COc1ccc(S(=O)(=O)N2CCOCC2)cc1NC(=O)CSc1nnc(NC2CC2)s1 | 8.11 | 
28 | COc1ccc(NC(=O)N2CCCC(C(=O)Nc3ccccc3OC)C2)cc1 (configuration not stated) | 18.1 | 
29 | CC(C)(C)SCCNC(=O)c1cccc([N+](=O)[O-])c1 | 3.85 | 
30 | COc1cccc(CC(=O)OCC(=O)NCc2ccc3c(c2)OCO3)c1 | -6.63 | 
31 | CC1(C(=O)Nc2cccc3cccnc23)CCN1C(=O)CCC1CCCC1 (configuration not stated) | 23.9 | 
32 | Cc1cccc(C(=O)N2CCN(S(=O)(=O)N3CCCCC3)CC2)c1 | 28.1 | 
33 | CN(Cc1nc2ccccc2s1)C(=O)c1ccc(F)cc1 | 0.189 | 
34 | CC(CN1CCC(n2nccc2NC(=O)C2CCCC2)CC1)c1ccccc1 (configuration not stated) | 16.5 | 
35 | O=C(c1cnccn1)N1CCN(S(=O)(=O)c2cccc(Cl)c2)CC1 | 12.7 | 
36 | COc1ccc(CNC(=O)C(c2ccc(O)cc2)N(Cc2ccco2)C(=O)c2snc(C(N)=O)c2N)cc1 (configuration not stated) | -7.37 | 
37 | Cc1ccc(C(=O)NNC(=O)CSc2nnc3ccccn23)cc1 | 5.26 | 
38 | CC(=O)NC(CC(=O)Nc1ccc(S(=O)(=O)N2CCOCC2)cc1)c1ccccc1 (configuration not stated) | 21.1 | 
39 | COC(=O)CCNC(=O)c1ccc2[nH]c(C)c(C)c2c1 | -8.44 | 
40 | Cc1cc(C)cc(N(CC(=O)NCCSCc2ccco2)S(C)(=O)=O)c1 | -12.8 | 
41 | COCCNC(=O)CSc1nc2sccc2c(=O)n1-c1ccccc1 | 1.63 | 
42 | COc1ccc(N(C)S(=O)(=O)c2cccc3nsnc23)cc1 | 21.5 | 
43 | CN(C)S(=O)(=O)N1CCN(c2ccc([N+](=O)[O-])cc2)CC1 | 5.23 | 
44 | CCCC(=O)Nc1ccc2c(c1)nc(CCNC(=O)c1ccco1)n2C | -7.12 | 
45 | COc1ccc(CNC(=O)CN2C(=O)c3ccccc3S2(=O)=O)cc1 | -1.25 | 
46 | CCc1cc(-c2nnc(SCC(=O)NC3CC3)n2C)cs1 | 0.827 | 

Row | Structure (SMILES) | growth rescue (activation) [%] | Potency
47 | COc1cc(C(c2c(NC(=O)c3ccco3)sc(C)c2C)N2CCOCC2)cc(OC)c1OC (configuration not stated) | 20.2 | 
48 | Cc1nn(-c2ccccc2)c2c1C(c1cccc([N+](=O)[O-])c1)N(c1ccccc1)C(=O)N2 (configuration not stated) | -1.22 | 
49 | CC(C)N(C)C(=O)CCc1nnc(CCc2c[nH]c3ccccc23)o1 | -2.17 | 
50 | Cc1cccc(NC(=O)c2nc(S(=O)(=O)Cc3ccccc3)ncc2Cl)c1 |  | 12.6 µM (active)
51 | O=C(c1cccs1)N(Cc1cc2ccccc2[nH]c1=O)CC1CCCO1 (configuration not stated) | -0.588 | 
52 | O=c1[nH]oc(O)c1-c1ncc(C(F)(F)F)cc1Cl | -3.8 | 
53 | Cc1ccc(-c2noc(CNC(=O)c3ccoc3C)n2)cc1 | -6.36 | 
54 | COc1ccc(-c2[nH]ncc2CN(C)Cc2cc(C)[nH]n2)c(F)c1 | -11.4 | 
55 | Cc1cc(C)cc(N(CC(=O)NC2CCCC2)C(=O)CCC(=O)Nc2nccs2)c1 | 4.02 | 
56 | Oc1ccccc1C=NC1CCCCC1N=Cc1ccccc1O (configuration not stated) | 1.52 | 
57 | O=C(N/N=C/c1ccc2c(c1)OCO2)C(=O)N1CCCC1 | 10.5 | 
58 | O=C(O)c1ccccc1CSc1nc2ccccc2s1 |  | 11.2 µM (active)
59 | COc1ccccc1OCc1ccc(C(=O)NC(C)c2ccccc2)o1 (configuration not stated) | -10.7 | 
60 | COc1ccc(NC(=O)C2COc3ccccc3O2)cc1 (configuration not stated) | 20.8 | 
61 | COc1ccc(C(=O)NC2CCN(C(=O)Nc3ccc(F)cc3)CC2)cc1 | 4.62 | 
62 | COCCCNC(=S)N1CCCC(c2nc3cc(C)c(C)cc3[nH]2)C1 (configuration not stated) | 8.91 | 
63 | CCCCNC(=O)N(O)C1N(/N=C/c2ccccc2O)C(=S)SC1(C)C (configuration not stated) | 13.7 | 
64 | O=C(NCCc1ccccc1)c1ccc2c(c1)N(Cc1ccccc1)C(=O)c1ccccc1S2(=O)=O | 14 | 
65 | Cc1ccc(C)c(S(=O)(=O)N2CCN(c3ncnc4sccc34)CC2)c1 |  | 11.2 µM (active)
66 | CCN(CC)C(=O)CN(c1cccc([N+](=O)[O-])c1)S(=O)(=O)c1ccccc1 | -34.4 | 
67 | CCOc1cc(NC(=O)CCl)c(OCC)cc1NC(C)=O | -3.67 | 
